57 molecules from PubChem BioAssay AID463173 (ICCB-Longwood Screening Facility, Harvard Medical School, 2010) can be followed below.

Molecules are shown by their SMILES. Hit rate of the full screen: of about 52,000 compounds, about 4,300 (8.3%) were called active. This excerpt belongs to a sample that is enriched for actives. Unmarked numbers belong to inactive results. Rule as the data show it: active = survival mostly below about 52% (no sharp cut-off); inactive = mostly above about 56%.

This assay deals with DeltatarO mutant. The assay can be described thus: growth inhibition of S. aureus wild type versus tarO mutant, primary screen, teichoic acid synthesis inhibitors, RN4220, OD600 (AID 463173). The conditions noted are these: OD600, 18 h, hits give low values, screened at 18.75 µg/mL (by protocol).
Consider `CN1CCc2c(sc(NC(=O)CSc3ccccc3)c2-c2nc3ccccc3s2)C1`, for which the survival was 73%.

For `Cc1ccc(-n2c(=O)c3c(cnn3C)n(CC(=O)Nc3cccc(Cl)c3)c2=O)cc1`, the survival was 55% (active).

Take `Cc1ccc(Cl)c2sc(NC(=O)c3ccc(S(=O)(=O)N4CCCC4)cc3)nc12`: the survival is 63%.

Regarding `C=Cc1ccc(Cn2c(=O)cc(C)c3c(C)nn(-c4ccccc4)c32)cc1`, the survival was 17% (active).

On to `O=C(Nc1ccc2ncccc2c1)c1ccccc1`, for which the survival is 94%.

`COc1ccc(OC)c(CNc2ncnc3onc(-c4ccc(Cl)cc4)c23)c1`: the survival is 53%.

For the molecule `CCN(c1cc(C)cc(C)c1)S(=O)(=O)c1nnc(NC(=O)c2ccccc2C)s1`, the survival is 49%.

For `CCOc1ccc(CNC(=O)C2CCCN(c3nn4cc(-c5ccc(OC)cc5)nc4s3)C2)cc1` (configuration not stated), the survival is 99%.

`Cn1cnnc1SCC(N)=O`: the survival is 99%.

With `O=C(OC(C(=O)NC1CCCC1)c1cccnc1)C1=Cc2ccccc2OC1` (configuration not stated), the survival is 96%.

Consider `COc1ccccc1-c1cc(C(=O)N2CCCCC2C)no1` (configuration not stated), for which the survival is 11% (active).

On to `Nc1ccc(-c2ccc(N)cc2C(F)(F)F)c(C(F)(F)F)c1`, for which the survival is 91%.

As to `O=C(Cn1c(=O)n(Cc2ccco2)c(=O)c2oc3ccccc3c21)Nc1ccc(F)c(Cl)c1`, the survival is 44% (active).

In the case of `COc1cccc(N2CCN(C(=O)CCCn3c(=O)[nH]c4ccc(Br)cc4c3=O)CC2)c1`, the survival is 53%.

Take `CN(C)C=NC(=O)c1cc2c(n(-c3ccccc3)c1=O)CC(C)(C)CC2=O`: the survival is 46%.

With `CN(C)c1ccc(-c2nc(-c3ccccn3)no2)cc1[N+](=O)[O-]`, the survival is 42% (active).

Take `COc1ccc(CNC(=O)CSc2nc3ccccc3nc2Cc2ccccc2OC)cc1`: the survival is 70%.

For the molecule `CCC1CN(S(=O)(=O)c2cc(-c3cc(C)no3)ccc2C)c2cc(Cl)ccc2O1` (configuration not stated), the survival was 75%.

Turning to `CCCn1c(=O)n(-c2ccccc2Cl)c(=O)c2sc3ccccc3c21`, the survival is 95%.

For `COc1ccc(NC(=O)Cn2c(=O)n(C(C)C)c(=O)c3oc4ccccc4c32)cc1Cl`, the survival is 42% (active).

Consider `CC(=O)c1cccc(NC(=O)c2ccc(Cl)c(S(=O)(=O)N3CCOCC3)c2)c1`, for which the survival is 73%.

With `NS(=O)(=O)c1ccc(NC(=O)c2ccc3c(c2)CCN3S(=O)(=O)c2ccccc2)cc1`, the survival was 43% (active).

For the molecule `Cc1cccc(N2CCN(S(=O)(=O)c3ccc4c(c3)C(C(C)C)C(=O)N4)CC2)c1C` (configuration not stated), the survival is 55%.

On to `Cc1cc2nc(-c3cccc(NC(=O)c4cccc5ccccc45)c3)oc2cc1C`, for which the survival was 57%.

On to `CC1=C(C(=O)Nc2cccc(F)c2)C2(CCCCCC2)OC1=O`, for which the survival is 70%.

`COc1cccc(C2=CC(c3ccccc3F)n3ncc(C(=O)Nc4ccc(F)cc4)c3N2)c1` (configuration not stated): the survival is 72%.

For `COc1ccc(NC(=O)Cn2c(=O)n(-c3ccc(CC(=O)NCC4CCCO4)cc3)c(=O)c3ccccc32)c(OC)c1` (configuration not stated), the survival was 102%.

Consider `CC(=O)N1c2c(cc(Br)cc2S(=O)(=O)NCc2ccccc2Cl)CC1C` (configuration not stated), for which the survival was 46% (active).

Turning to `COc1ccc(OCCCCn2c(C3CC(=O)N(c4cccc(Cl)c4)C3)nc3ccccc32)cc1` (configuration not stated), the survival was 86%.

On to `O=C1c2ccccc2C(=O)N1CCCn1nnc(-c2ccc(N3CCOCC3)cc2)n1`, for which the survival is 74%.

Consider `CCN1CCC(N(Cc2cccc(OC)c2)C(=O)Nc2ccc(C)cc2Cl)CC1`, for which the survival was 66%.

On to `Cc1ccc2oc(C(=O)Nc3ccc(S(=O)(=O)N(C)Cc4ccccc4)cc3)cc(=O)c2c1`, for which the survival was 50%.

`O=C(CCC1N=C2c3ccccc3N=C(SCc3cccc(Cl)c3)N2C1=O)N1CCN(c2ccccc2)CC1` (configuration not stated): the survival was 47% (active).

Turning to `Cc1ccc(C)c(NC(=O)C(=O)NCC(c2cccnc2)N2CCN(c3ccc(F)cc3)CC2)c1` (configuration not stated), the survival is 15% (active).

For the molecule `CCN(C(=O)c1cc2c(Cl)nc3ccc(C)cc3c2s1)c1cc(OC)ccc1OC`, the survival is 61%.

Turning to `Cc1ccc(-c2nc(CS(=O)CC(=O)N3CCN(c4cccc(Cl)c4)CC3)c(C)o2)cc1` (configuration not stated), the survival is 46%.

For `CCc1ccccc1NC(=O)C1CCCN(S(=O)(=O)c2ccc3[nH]c(=O)ccc3c2)C1` (configuration not stated), the survival is 88%.

Take `CCc1ccc(NC(=O)C(CC)n2c(=O)c(-c3ccccc3NC(C)=O)nc3ccccc32)cc1` (configuration not stated): the survival is 65%.

Regarding `Cc1cc(C)cc(NC(=O)N2CCC(CN3CCc4ccccc4C3)CC2)c1`, the survival is 72%.

`Cc1cc(Br)cc(C)c1OCC(=O)Nc1ccc(S(=O)(=O)Nc2ncccn2)cc1`: the survival was 56%.

For the molecule `COc1ccc(-c2ccc(-c3noc(-c4cc(OC)cc(OC)c4)n3)c(OC)n2)cc1`, the survival was 45%.

`Cc1cccc(-n2cc(-c3ccccc3)nc2SCC(=O)Nc2ccccc2Cl)c1`: the survival is 115%.

In the case of `CCOC(=O)c1ccc(OCC2c3cc(OC)c(OC)cc3CCN2C(=O)Cc2ccc(F)cc2)cc1` (configuration not stated), the survival was 68%.

In the case of `CCOc1ccccc1NC(=O)NCCn1c(=O)oc2ccc(C)cc21`, the survival was 71%.

As for `COc1ccccc1CNC(=O)CSCc1nc(-c2ccc(OC)c(OC)c2)oc1C`, the survival is 71%.

Regarding `O=C(COC(=O)c1ccccn1)Nc1ccccc1`, the survival was 101%.

For `Cc1ccc2nc(-c3cc(NC(=O)/C=C/c4ccccc4)ccc3Cl)oc2c1`, the survival is 68%.

Consider `COc1ccc(CCNC(=O)c2cc3c(s2)-c2c(C)cccc2OC3)c(OC)c1`, for which the survival is 85%.

On to `Cc1cc(=O)[nH]c(SCC(=O)OCc2ccccc2)c1C#N`, for which the survival was 102%.

On to `COc1ccc(OC)c(C(=O)CN2C(=O)N(c3ccc(C)cc3)S(=O)(=O)c3ccccc32)c1`, for which the survival is 89%.

Turning to `CCOc1ccc(-c2nnc(SCC(=O)c3ccccc3)n2-c2ccccc2)cc1`, the survival is 136%.

In the case of `CCOc1ccc(NC(=O)Cn2c(=O)c(CNc3ccc(CC)cc3)cc3cc4c(cc32)OCO4)cc1`, the survival was 47% (active).

Regarding `CCc1ccccc1NC(=O)Cn1nc(C(F)(F)F)c2c1CCCC2`, the survival was 77%.

Consider `CCCCN(CC)CCCNC(=O)c1nn(-c2ccc(OC)cc2)c(=O)c2c1c1ccccc1n2C`, for which the survival is 123%.

Take `CCOC(=O)N1CCC(NC(=O)c2cnn(-c3ccc(C)cc3)c2-n2cccc2)CC1`: the survival is 69%.

On to `O=C(Nc1cccnc1)c1cc(-c2ccc(Cl)cc2)on1`, for which the survival was 61%.

As for `Cc1ccc2c(c1)CC(C)N2S(=O)(=O)c1nnc(NC(=O)C(C)C)s1` (configuration not stated), the survival is 58%.
